Calls of active or inactive are those of the source.

Assay [1] concerns Plasmodium falciparum Sir2 (PF13_0152, Sir2A). Nature of the assay: pfSir2 binders on small-molecule microarrays, primary screen, biochemical, small-molecule microarray, 635 nm fluorescence (AID 1098).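 Also: score merges spot fluorescence intensity with its signal-to-noise ratio.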 The settings on record: small-molecule microarray binding, fluorescence 635 nm; higher = more signal.
A short description of assay [2]: small-molecule microarray binders of probe aDKK1, primary screen, biochemical, biotinylated probe, 635/667 nm fluorescence (AID 1099).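 Also: score merges 667nm spot fluorescence with signal to noise across triplicate slides; reference of the scale not given here.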 The settings on record: higher = more signal.
Assay [3] in a line: small-molecule microarray binders of probe aCHRDL2, primary screen, biochemical, biotinylated probe, 635/667 nm fluorescence (AID 1100). The settings on record: higher = more signal.
Assay [4] is described as follows: splicing luciferase reporter signal modulators, primary screen, spliceosome inhibition project, cell-based, HEK293, splice +/- reporter (AID 1101).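 Also: HEK293 cells carrying a splicing-competent luciferase reporter gene; test concentration not given here.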 The settings on record: luminescence, 24 h, higher = more signal, called active from +8 up or from −8 down. A general note: A reporter such as luciferase makes a cellular process visible.
The target in assay [5] is Fibroblast growth factor 10 (Homo sapiens) (UniProt O15520). Nature of the assay: FGF10 binders on small-molecule microarrays, primary screen, biochemical, small-molecule microarray, 635 nm fluorescence (AID 1102). The settings on record: FGF10 binding, fluorescence 635 nm, higher = more signal.
The subject of assay [6] is glycogen synthase kinase-3 (GSK3A per assay name; protocol says GSK3B). Nature of the assay: GSK3 binders on small-molecule microarrays, primary screen, biochemical, small-molecule microarray, 635 nm fluorescence, GSK3A (AID 1103). Also: the record names both GSK3A and GSK3B. The settings on record: small-molecule microarray binding, fluorescence 635 nm; higher = more signal.
In assay [7] the target is Epidermal growth factor receptor (Homo sapiens) (UniProt P00533). Nature of the assay: EGFR binders on small-molecule microarrays, primary screen, biochemical, small-molecule microarray, 635 nm fluorescence (AID 1104).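 Also: score merges 667 nm emission intensity with spot signal to noise over triplicate slides.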 The settings on record: EGFR binding, higher = more signal.
Assay [8] addresses Follistatin-related protein 3 (Homo sapiens) (UniProt O95633). Kind of assay: FSTL3 binders on small-molecule microarrays, primary screen, biochemical, small-molecule microarray, 635 nm fluorescence (AID 1105).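 Also: score merges emission near 667 nm and signal to noise per printed spot across three slides.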 The settings on record: FSTL3 binding, higher = more signal.
Assay [9] concerns the target Dickkopf-related protein 1 (Homo sapiens) (UniProt O94907). Nature of the assay: DKK1 binders on small-molecule microarrays, primary screen, biochemical, small-molecule microarray, 635 nm fluorescence scan (AID 1106).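 Also: score merges emission near 667 nm with signal to noise over three replicate slides.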 The settings on record: DKK1 binding, higher = more signal.
For assay [10], the system named is Inhibin beta A chain (activin A). Nature of the assay: INHBA (activin A) binders on microarrays, primary screen, biochemical, small-molecule microarray, 635 nm fluorescence scan (AID 1107).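 Also: mouse activin A protein probed at 4.33 µg/mL on printed slides; score merges bound-protein fluorescence near 667 nm with spot signal-to-noise.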 The settings on record: small-molecule microarray binding, higher = more signal.

Epidermal growth factor receptor (Homo sapiens), sequence (P00533 whole entry, looked up): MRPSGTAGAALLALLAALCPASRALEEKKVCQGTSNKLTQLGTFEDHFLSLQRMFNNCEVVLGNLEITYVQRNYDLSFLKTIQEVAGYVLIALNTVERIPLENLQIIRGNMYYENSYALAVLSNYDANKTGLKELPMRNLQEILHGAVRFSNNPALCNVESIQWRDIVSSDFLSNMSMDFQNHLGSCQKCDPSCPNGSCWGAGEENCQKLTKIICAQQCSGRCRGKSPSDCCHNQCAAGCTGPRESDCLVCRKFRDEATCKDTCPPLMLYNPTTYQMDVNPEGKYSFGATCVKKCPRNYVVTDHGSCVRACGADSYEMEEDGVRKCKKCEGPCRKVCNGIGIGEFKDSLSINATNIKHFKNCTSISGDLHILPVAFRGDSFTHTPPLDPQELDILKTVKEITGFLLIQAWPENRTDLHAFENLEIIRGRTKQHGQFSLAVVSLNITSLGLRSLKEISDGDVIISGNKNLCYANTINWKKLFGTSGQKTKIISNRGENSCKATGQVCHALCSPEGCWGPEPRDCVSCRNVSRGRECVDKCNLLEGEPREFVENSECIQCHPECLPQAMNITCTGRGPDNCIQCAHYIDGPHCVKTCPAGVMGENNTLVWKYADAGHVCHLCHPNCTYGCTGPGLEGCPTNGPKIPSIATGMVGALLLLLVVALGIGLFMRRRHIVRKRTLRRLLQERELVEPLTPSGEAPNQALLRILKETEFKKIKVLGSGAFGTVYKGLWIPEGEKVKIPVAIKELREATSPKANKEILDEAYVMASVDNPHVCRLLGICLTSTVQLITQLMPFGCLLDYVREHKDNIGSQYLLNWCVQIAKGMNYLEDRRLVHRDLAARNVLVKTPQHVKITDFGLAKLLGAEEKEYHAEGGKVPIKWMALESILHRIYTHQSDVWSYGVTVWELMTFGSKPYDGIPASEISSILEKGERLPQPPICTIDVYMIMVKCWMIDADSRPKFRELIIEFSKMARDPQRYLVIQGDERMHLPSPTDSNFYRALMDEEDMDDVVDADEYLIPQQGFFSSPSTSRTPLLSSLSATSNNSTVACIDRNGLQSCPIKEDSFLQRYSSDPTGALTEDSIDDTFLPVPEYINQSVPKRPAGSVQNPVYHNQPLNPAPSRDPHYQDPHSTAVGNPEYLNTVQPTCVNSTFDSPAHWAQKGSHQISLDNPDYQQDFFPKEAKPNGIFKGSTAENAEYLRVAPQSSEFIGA
Dickkopf-related protein 1 (Homo sapiens), sequence (O94907 whole entry, looked up): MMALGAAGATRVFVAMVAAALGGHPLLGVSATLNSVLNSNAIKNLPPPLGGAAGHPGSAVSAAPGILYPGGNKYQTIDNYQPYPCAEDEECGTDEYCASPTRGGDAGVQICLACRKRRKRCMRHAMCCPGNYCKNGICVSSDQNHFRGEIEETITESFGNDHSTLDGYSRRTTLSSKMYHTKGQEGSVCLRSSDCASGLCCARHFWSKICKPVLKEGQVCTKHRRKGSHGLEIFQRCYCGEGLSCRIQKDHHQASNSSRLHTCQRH
Follistatin-related protein 3 (Homo sapiens), sequence (O95633 whole entry, looked up): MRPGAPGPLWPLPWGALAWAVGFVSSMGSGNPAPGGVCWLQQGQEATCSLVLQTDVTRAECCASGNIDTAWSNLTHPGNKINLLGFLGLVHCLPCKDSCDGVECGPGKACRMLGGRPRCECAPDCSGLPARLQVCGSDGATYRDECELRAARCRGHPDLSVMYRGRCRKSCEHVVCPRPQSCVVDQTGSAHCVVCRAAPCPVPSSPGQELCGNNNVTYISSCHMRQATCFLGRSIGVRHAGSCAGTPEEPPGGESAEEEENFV
Fibroblast growth factor 10 (Homo sapiens), sequence (O15520 whole entry, looked up): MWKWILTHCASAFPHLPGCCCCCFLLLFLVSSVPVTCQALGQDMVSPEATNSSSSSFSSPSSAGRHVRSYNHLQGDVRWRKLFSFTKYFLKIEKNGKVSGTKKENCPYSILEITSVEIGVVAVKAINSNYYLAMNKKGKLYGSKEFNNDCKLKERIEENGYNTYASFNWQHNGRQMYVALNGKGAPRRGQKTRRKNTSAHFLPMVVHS

In the case of `CO[C@H]1O[C@H](CO)[C@@H](OC(=O)Nc2ccccc2)[C@H](OC(=O)Nc2ccccc2)[C@@H]1OC(=O)Nc1ccccc1`, the composite z-score in assay [1] was 1.48; in assay [2] it was -0.136; in assay [3] it was -0.103; in [5], 1.44; in assay [6], 1.3; in assay [7], 1.12. Moreover, the composite z-score in [8] is 1.11; in assay [9], 0.439; in [10], 0.0784. The z-score in assay [4] was -1.29 (inactive).

With `O=C1N(Cc2ccccc2)c2ccccc2[C@@H]2OC(c3ccc(OCCCO)cc3)=N[C@]12CCS(=O)(=O)c1ccccc1`, the composite z-score in assay [1] is 0.833; in assay [2] it was 0.562; in assay [3], 0.78; in [5], 0.17; in assay [6], 0.251; in assay [7], -0.24. Besides, the composite z-score was 0.0891 in assay [8], 0.0435 in [9] and 1.07 in assay [10]. Moreover, in assay [4], the z-score was 1.2 (inactive).

For `COC(=O)[C@@]1(Cc2ccc(OC)cc2)[C@H]2c3cc(C(=O)N4CCCC4)n(Cc4ccc(C)c(F)c4F)c3C[C@H]2CN1C(=O)c1ccccc1`, the composite z-score in assay [1] is 1.05; in [2], 1.09; in assay [3], 1.33; in assay [5], 0.791; in assay [6], 1.29; in assay [7], -0.139. Further, the composite z-score in [8] was 1.18; in [9], -0.602; in assay [10] it was 0.702. In [4], the z-score was -0.282 (inactive).

As to `NC(=O)NCC#Cc1ccc2c(c1)[C@]1(C(=O)N2)[C@H](C(=O)Nc2nc3ccccc3s2)[C@H]2C(=O)O[C@H](c3ccccc3)[C@H](c3ccccc3)N2[C@@H]1c1ccccc1OCCO`, the composite z-score in assay [1] was 1.23; in assay [2] it was 1.83; in assay [3], -0.202; in assay [5], 1.27; in assay [6], 0.261; in [7] it was 0.997. The values for the composite z-score in assay [8], in [9] and in assay [10] were 1.02, 1.44 and 1.08, respectively. The z-score in assay [4] was -0.137 (inactive).

`Cc1ccc(S[C@]2(C(=O)NCCCN(C)C)CC(=O)N(Cc3ccccc3C(F)(F)F)[C@@H]2c2ccc(CO)cc2)cc1`: the composite z-score is -1.14 in assay [1]; 0.631 in assay [2]; 0.95 in assay [3]; -0.904 in assay [5]; -0.761 in assay [6]; -0.636 in [7]. Besides, the composite z-score was -1.47 in assay [8], -0.798 in [9] and 0.94 in assay [10]. Further, in [4], the z-score is 0.375 (inactive).

For the compound `COCCOC(=O)N1C(=O)[C@@]2(c3cc(C#CCC(C(=O)OC)C(=O)OC)ccc31)[C@H](C(=O)N1CCN(c3ncccn3)CC1)[C@H]1C(=O)O[C@H](c3ccccc3)[C@H](c3ccccc3)N1[C@@H]2c1ccccc1OCCO`, the composite z-score in assay [1] is 0.664; in assay [2], -0.0805; in assay [3], -0.408; in assay [5], 1.33; in assay [6], 1.3; in assay [7] it was 0.926. The results for the composite z-score in [8], in [9] and in [10] were 1.38, 0.962 and 0.286, respectively. Moreover, the z-score in assay [4] was 0.476 (inactive).

Take `C=CCC(OC(C)=O)[C@@H]1[C@@H](N(Cc2cccc3ccccc23)C(=O)c2ccc(-c3ccccc3)cc2)c2cc(OCCCO)ccc2N1C(=O)c1ccc2ccccc2c1` (stereo not given in full): the composite z-score in assay [1] is -0.101; in assay [2] it was 0.25; in assay [3] it was 0.357; in assay [5] it was 0.0842; in [6], 0.293; in assay [7], 0.24. Also, the results for the composite z-score in assay [8], in assay [9] and in assay [10] were 0.476, -0.601 and 1.28, respectively. Further, the z-score in assay [4] was -0.157 (inactive).

Regarding `COC(=O)[C@@]1(Cc2ccc(OC)cc2)[C@H]2c3cc(C(=O)N(C)C)n(Cc4ccccn4)c3C[C@H]2CN1C(=O)c1ccccc1`, the composite z-score in [1] was 1.04; in [2] it was 1.2; in assay [3], 1.36; in assay [5], -0.024; in assay [6], -0.305; in [7], -0.627. In addition, the composite z-score was -0.317 in assay [8], -0.659 in assay [9] and -1.71 in assay [10]. The z-score in assay [4] was -1.71 (inactive).

For `COc1ccc(C#Cc2ccc3c(c2)[C@]2(C(=O)N3)[C@H](C(=O)NC[C@H](O)c3ccccc3)[C@H]3C(=O)O[C@H](c4ccccc4)[C@H](c4ccccc4)N3[C@@H]2c2ccc(O)cc2)cc1`, the composite z-score is 1.16 in assay [1]; -0.0262 in assay [2]; 0.295 in [3]; 1.02 in assay [5]; 1.16 in assay [6]; 0.417 in assay [7]. For the same compound, the results for the composite z-score in [8], in [9] and in [10] were 0.768, 0.484 and 0.0998, respectively. Moreover, the z-score in assay [4] is -0.993 (inactive).

Consider `[N-]=[N+]=Nc1ccccc1[C@@H]1OC(c2ccc(OCCCO)cc2)=N[C@]1(CCS(=O)(=O)c1ccccc1)C(N)=O`, for which the composite z-score was determined as 1.37 in [1]; 0.708 in assay [2]; 1.25 in [3]; 1.09 in [5]; 1.23 in [6]; 0.0129 in assay [7]. In addition, the composite z-score is 1.22 in assay [8], -0.329 in [9] and 0.992 in [10]. The z-score in [4] is -0.752 (inactive).

On to `COCCOC(=O)N1C(=O)[C@@]2(c3cc(C#CC4(O)CCCCCC4)ccc31)[C@H](c1ccccc1OCCO)N1[C@H](c3ccccc3)[C@H](c3ccccc3)OC(=O)[C@H]1[C@@H]2C(=O)N1CCN(c2ncccn2)CC1`, for which the composite z-score in [1] was 0.892; in [2], 0.0468; in [3], -0.0635; in assay [5] it was 1.12; in assay [6], 1.03; in assay [7] it was 0.484. Moreover, the composite z-score stood at 1.18 in assay [8], 0.991 in assay [9] and 0.244 in [10]. Moreover, in [4], the z-score was 0.514 (inactive).

For the origin of these results see PubChem BioAssay.
